# The panel holds about 79,000 compounds, 15% with a hit somewhere; the sample as a whole holds those more often. Values without a mark were called inactive. The source made the active and inactive calls. Rule as the data show it: active = growth inhibition above about 70%; inactive = the rest.
# Legend:
# [1] = NCI Yeast Anticancer Drug Screen. Data for the mec2-1 strain (AID 157); details: S. cerevisiae mec2-1 strain, active compounds read high
# In short: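 Strain: mec2-1 (DNA repair/cell cycle alteration). Compound exposure, then growth measured; inhibition expressed relative to vehicle.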
# [2] = NCI Yeast Anticancer Drug Screen. Data for the rad14 strain (AID 159);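 also: 0% = growth of vehicle-treated control cultures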; details: S. cerevisiae rad14 strain growth inhibition, active compounds read high
# In short: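 DNA repair-defective yeast, compound-exposed; % growth inhibition derived by comparison with vehicle-treated controls.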
# [3] = NCI Yeast Anticancer Drug Screen. Data for the sgs1 mgt1 strain (AID 161);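 also: 0% = growth of cultures given vehicle only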; details: S. cerevisiae sgs1 mgt1 strain, active compounds read high
# In short: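 Test agents were incubated with a DNA-repair-mutant yeast strain. Growth was then read and compared against vehicle-treated controls.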
# [4] = NCI Yeast Anticancer Drug Screen. Data for the CLN2oe strain (AID 163);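 also: 0% = growth of vehicle-only control cultures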; details: S. cerevisiae CLN2oe strain, active compounds read high
# In short: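 Growth of a genetically modified yeast strain is measured after compound exposure and compared with cultures given vehicle alone.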
# [5] = NCI Yeast Anticancer Drug Screen. Data for the cln2 rad14 strain (AID 165);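 also: 0% = growth equal to vehicle treated cultures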; details: S. cerevisiae cln2 rad14 strain, active compounds read high
# In short: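 Compounds are applied to the cln2 rad14 yeast strain, and growth is then compared with that of vehicle-treated cultures to give inhibition.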
# [6] = NCI Yeast Anticancer Drug Screen. Data for the bub3 strain (AID 167); details: S. cerevisiae bub3 mutant strain, active compounds read high
# In short: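 In this screen, a yeast mutant lacking normal mitotic checkpoint function is challenged with compound. Relative growth versus vehicle gives the inhibition value.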
# [7] = NCI Yeast Anticancer Drug Screen. Data for the wt2 strain (AID 169);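 also: 0% = growth of vehicle-treated yeast cultures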; details: S. cerevisiae wt2 strain growth inhibition, active compounds read high
# In short: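 This strain belongs to a panel of yeast strains with defined genetic alterations in DNA damage repair or cell cycle control. Compounds are applied, and growth inhibition is measured against vehicle-treated cultures.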
# [8] = NCI Yeast Anticancer Drug Screen. Data for the mlh1 strain (AID 171);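 also: 0% = growth of vehicle-treated control cultures of the same strain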; details: S. cerevisiae mlh1 strain growth inhibition, active compounds read high
# In short: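 Growth of the mutant yeast strain after compound exposure, expressed as inhibition relative to vehicle-only controls.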
# [9] = NCI Yeast Anticancer Drug Screen. Data for the sgs1 strain (AID 173);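 also: 0% = growth of vehicle-only control cultures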; details: S. cerevisiae sgs1 mutant, active compounds read high
# In short: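 Growth of a yeast strain bearing a defined genetic alteration is measured after compound treatment. Inhibition is expressed relative to vehicle-only controls.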
# [10] = NCI Yeast Anticancer Drug Screen. Data for the mlh1 rad18 strain (AID 175); details: S. cerevisiae mlh1 rad18 strain growth inhibition, active compounds read high
# In short: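 Read-out is yeast growth inhibition, calculated against vehicle-only controls. The compound was applied to a strain engineered with DNA damage repair alterations.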
# [11] = NCI Yeast Anticancer Drug Screen. Data for the rad18 strain (AID 177); details: S. cerevisiae rad18 mutant growth inhibition, active compounds read high
# In short: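 Growth of the mutant yeast strain after compound exposure, normalised to vehicle-only cultures.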
# [12] = NCI Yeast Anticancer Drug Screen. Data for the rad52 strain (AID 147);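 also: 0% = growth of vehicle-treated control cultures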; details: S. cerevisiae rad52 mutant growth inhibition, active compounds read high
# In short: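 Compounds are applied to a genetically defined yeast strain lacking normal DNA damage repair, and inhibition of growth is expressed relative to cultures given vehicle only.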
# [13] = NCI Yeast Anticancer Drug Screen. Data for the wt1 strain (AID 149);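 also: 0% = growth of vehicle-treated wt1 cultures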; details: S. cerevisiae wt1 strain (SPY 50644) growth inhibition, active compounds read high
# In short: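 wt1 strain grown with compound or vehicle; inhibition taken from the growth difference.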
# [14] = NCI Yeast Anticancer Drug Screen. Data for the rad50EPP+ strain (AID 151);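 also: 0% = growth of vehicle-treated control cultures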; details: S. cerevisiae rad50 mutant strain, active compounds read high
# In short: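 Compounds were applied to the rad50EPP+ yeast strain, which bears a defined DNA repair alteration, and growth inhibition was determined relative to vehicle-treated cultures.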
# [15] = NCI Yeast Anticancer Drug Screen. Data for the mgt1 strain (AID 153); details: S. cerevisiae mgt1 mutant growth inhibition, active compounds read high
# In short: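 Strain: mgt1 yeast, one of a set carrying defined DNA damage repair or cell cycle control alterations. Compound-treated growth compared with vehicle.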
# [16] = NCI Yeast Anticancer Drug Screen. Data for the rad50 strain (AID 155);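 also: 0% = growth of vehicle-only cultures of the same strain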; details: S. cerevisiae rad50 strain growth inhibition, active compounds read high
# In short: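 DNA repair mutant yeast, compound exposure, growth read-out; inhibition is taken relative to vehicle.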
# [17] = at 5.0 µM (retest, dose inferred, filed as 0.5)
# [18] = at 50.0 µM (retest, dose inferred, filed as 5.0)
smiles,measurement,setting,value
CCCCNC1CCC2(SCCS2)c2[nH]c3ccccc3c21 (stereo unspecified),growth inhibition,[1]; [17],4%
same,growth inhibition,[1]; at 11.0 µM,-2%
same,growth inhibition,[1]; at 33.0 µM,-4%
same,growth inhibition,[1]; [18],-14%
same,growth inhibition,[1]; at 50.0 µM,91.2% (active)
same,growth inhibition,[1]; at 100.0 µM,7%
same,growth inhibition,[2]; at 1.2 µM,6%
same,growth inhibition,[2]; at 3.7 µM,0%
same,growth inhibition,[2]; at 11.0 µM,4%
same,growth inhibition,[2]; at 33.0 µM,1%
same,growth inhibition,[2]; at 100.0 µM,9%
same,growth inhibition,[3]; [17],-5%
same,growth inhibition,[3]; [18],21%
same,growth inhibition,[3]; at 50.0 µM,85.2% (active)
same,growth inhibition,[4]; at 1.2 µM,10%
same,growth inhibition,[4]; at 3.7 µM,-4%
same,growth inhibition,[4]; at 11.0 µM,0%
same,growth inhibition,[4]; at 33.0 µM,-1%
same,growth inhibition,[4]; at 100.0 µM,6%
same,growth inhibition,[5]; [17],-7%
same,growth inhibition,[5]; [18],31%
same,growth inhibition,[5]; at 50.0 µM,89.5% (active)
same,growth inhibition,[6]; at 1.2 µM,-6%
same,growth inhibition,[6]; at 3.7 µM,1%
same,growth inhibition,[6]; [17],-16%
same,growth inhibition,[6]; at 11.0 µM,6%
same,growth inhibition,[6]; at 33.0 µM,-1%
same,growth inhibition,[6]; [18],17%
same,growth inhibition,[6]; at 50.0 µM,88.2% (active)
same,growth inhibition,[6]; at 100.0 µM,3%
same,growth inhibition,[7]; at 1.2 µM,1%
same,growth inhibition,[7]; at 3.7 µM,2%
same,growth inhibition,[7]; at 11.0 µM,3%
same,growth inhibition,[7]; at 33.0 µM,3%
same,growth inhibition,[7]; at 100.0 µM,8%
same,growth inhibition,[8]; at 1.2 µM,5%
same,growth inhibition,[8]; at 3.7 µM,-2%
same,growth inhibition,[8]; at 11.0 µM,4%
same,growth inhibition,[8]; at 33.0 µM,-1%
same,growth inhibition,[8]; at 100.0 µM,6%
same,growth inhibition,[9]; at 1.2 µM,0%
same,growth inhibition,[9]; at 3.7 µM,-2%
same,growth inhibition,[9]; at 11.0 µM,-1%
same,growth inhibition,[9]; at 33.0 µM,-3%
same,growth inhibition,[9]; at 100.0 µM,3%
same,growth inhibition,[10]; [17],1%
same,growth inhibition,[10]; [18],21%
same,growth inhibition,[10]; at 50.0 µM,84.7% (active)
same,growth inhibition,[11]; at 1.2 µM,2%
same,growth inhibition,[11]; at 3.7 µM,-4%
same,growth inhibition,[11]; at 11.0 µM,-4%
same,growth inhibition,[11]; at 33.0 µM,-18%
same,growth inhibition,[11]; at 100.0 µM,4%
COc1ccc(C(NCCNC(c2ccc(OC)c(OC)c2)c2cc3c(cc2O)OCO3)c2cc3c(cc2O)OCO3)cc1OC (stereo unspecified),growth inhibition,[12]; at 1.2 µM,-1%
same,growth inhibition,[12]; at 3.7 µM,-6%
same,growth inhibition,[12]; at 11.0 µM,7%
same,growth inhibition,[12]; at 33.0 µM,89% (active)
same,growth inhibition,[12]; at 100.0 µM,99% (active)
same,growth inhibition,[13]; at 1.2 µM,4%
same,growth inhibition,[13]; at 3.7 µM,-2%
same,growth inhibition,[13]; at 11.0 µM,2%
same,growth inhibition,[13]; at 33.0 µM,29%
same,growth inhibition,[13]; at 100.0 µM,99% (active)
same,growth inhibition,[14]; at 1.2 µM,-6%
same,growth inhibition,[14]; at 3.7 µM,-11%
same,growth inhibition,[14]; at 11.0 µM,10%
same,growth inhibition,[14]; at 33.0 µM,87% (active)
same,growth inhibition,[14]; at 100.0 µM,97% (active)
same,growth inhibition,[15]; at 1.2 µM,2%
same,growth inhibition,[15]; at 3.7 µM,4%
same,growth inhibition,[15]; at 11.0 µM,3%
same,growth inhibition,[15]; at 33.0 µM,3%
same,growth inhibition,[15]; at 100.0 µM,99% (active)
same,growth inhibition,[16]; at 1.2 µM,4%
same,growth inhibition,[16]; at 3.7 µM,-10%
same,growth inhibition,[16]; [17],-12%
same,growth inhibition,[16]; at 11.0 µM,19%
same,growth inhibition,[16]; at 33.0 µM,74% (active)
same,growth inhibition,[16]; [18],7%
same,growth inhibition,[16]; at 50.0 µM,38.2%
same,growth inhibition,[16]; at 100.0 µM,99% (active)
same,growth inhibition,[1]; at 1.2 µM,-1%
same,growth inhibition,[1]; at 3.7 µM,1%
same,growth inhibition,[1]; [17],-11%
same,growth inhibition,[1]; at 11.0 µM,9%
same,growth inhibition,[1]; at 33.0 µM,78% (active)
same,growth inhibition,[1]; [18],95% (active)
same,growth inhibition,[1]; at 50.0 µM,27.9%
same,growth inhibition,[1]; at 100.0 µM,99% (active)
same,growth inhibition,[2]; at 1.2 µM,1%
same,growth inhibition,[2]; at 3.7 µM,5%
same,growth inhibition,[2]; at 11.0 µM,27%
same,growth inhibition,[2]; at 33.0 µM,92% (active)
same,growth inhibition,[2]; at 100.0 µM,99% (active)
same,growth inhibition,[3]; [17],4%
same,growth inhibition,[3]; [18],48%
same,growth inhibition,[3]; at 50.0 µM,72.2% (active)
same,growth inhibition,[4]; at 1.2 µM,-6%
same,growth inhibition,[4]; at 3.7 µM,1%
same,growth inhibition,[4]; at 11.0 µM,7%
same,growth inhibition,[4]; at 33.0 µM,18%
same,growth inhibition,[4]; at 100.0 µM,98% (active)
same,growth inhibition,[5]; [17],-29%
same,growth inhibition,[5]; [18],23%
same,growth inhibition,[5]; at 50.0 µM,41.2%
same,growth inhibition,[6]; at 1.2 µM,-1%
same,growth inhibition,[6]; at 3.7 µM,-6%
same,growth inhibition,[6]; [17],-21%
same,growth inhibition,[6]; at 11.0 µM,0%
same,growth inhibition,[6]; at 33.0 µM,15%
same,growth inhibition,[6]; [18],28%
same,growth inhibition,[6]; at 50.0 µM,54.8%
same,growth inhibition,[6]; at 100.0 µM,98% (active)
same,growth inhibition,[7]; at 1.2 µM,-1%
same,growth inhibition,[7]; at 3.7 µM,-2%
same,growth inhibition,[7]; at 11.0 µM,7%
same,growth inhibition,[7]; at 33.0 µM,50%
same,growth inhibition,[7]; at 100.0 µM,99% (active)
same,growth inhibition,[8]; at 1.2 µM,2%
same,growth inhibition,[8]; at 3.7 µM,1%
same,growth inhibition,[8]; at 11.0 µM,12%
same,growth inhibition,[8]; at 33.0 µM,84% (active)
same,growth inhibition,[8]; at 100.0 µM,99% (active)
same,growth inhibition,[9]; at 1.2 µM,2%
same,growth inhibition,[9]; at 3.7 µM,0%
same,growth inhibition,[9]; at 11.0 µM,4%
same,growth inhibition,[9]; at 33.0 µM,63%
same,growth inhibition,[9]; at 100.0 µM,99% (active)
same,growth inhibition,[10]; [17],-29%
same,growth inhibition,[10]; [18],34%
same,growth inhibition,[10]; at 50.0 µM,46.6%
same,growth inhibition,[11]; at 1.2 µM,-4%
same,growth inhibition,[11]; at 3.7 µM,-4%
same,growth inhibition,[11]; at 11.0 µM,8%
same,growth inhibition,[11]; at 33.0 µM,75% (active)
same,growth inhibition,[11]; at 100.0 µM,98% (active)
